Measurements reported in PubChem BioAssay AID1159580 (chemical genetic matrix, 2015).
Hit rate of the full screen: of about 5,500 compounds, about 2,000 (36%) were called active. Roughly 18% stayed inconclusive and do not appear here. Cut-off read from the data, not from the text of the source: active = normalized growth mostly below about 0.91 (no sharp cut-off); inconclusive = no clear call, values can overlap the other calls; inactive = mostly above about 0.92. The list shows a part of the results.

Assay: chemical genetic growth profiling, strain panel (AID 1159580);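 note: tested at 20 µM; growth read once vehicle control cultures reached saturation at 30 °C; 1 = growth at the plate median or of vehicle wells; lower values mean less growth of the strain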
Settings: growth OD

Measured: normalized growth

NS(=O)(=O)c1cc2c(cc1Cl)NC(CSCc1ccccc1)=NS2(=O)=O
inactive: S. cerevisiae deletion strains, locus YJR075W, strain HOC1, active compounds read low 0.971 | S. cerevisiae deletion strains, locus YKL009W, strain mrt4, active compounds read low 0.99 | S. cerevisiae deletion strains, locus YKL068W, active compounds read low 0.988 | S. cerevisiae deletion strains, locus YKL085W, strain MDH1 (second series), active compounds read low 0.998 | S. cerevisiae deletion strains, locus YKL085W, strain MDH1, active compounds read low 0.998 | S. cerevisiae deletion strains, locus YKL160W, strain elf1, active compounds read low 1.01 | S. cerevisiae deletion strains, locus YKL190W, strain CNB1, active compounds read low 0.987 | S. cerevisiae deletion strains, locus YKR001C, strain vps1, active compounds read low 0.982 | S. cerevisiae deletion strains, locus YKR026C, strain gcn3, active compounds read low 1.02 | S. cerevisiae deletion strains, locus YKR091W, strain srl3, active compounds read low 1.02 | S. cerevisiae deletion strains, locus YLL001W, strain dnm1, active compounds read low 1.03 | S. cerevisiae deletion strains, locus YLL026W, active compounds read low 1.02 | S. cerevisiae deletion strains, locus YLL041C, strain sdh2, active compounds read low 1.02 | S. cerevisiae deletion strains, locus YLR027C, strain aat2, active compounds read low 1.02 | S. cerevisiae deletion strains, locus YLR039C, strain RIC1, active compounds read low 1.05 | S. cerevisiae deletion strains, locus YLR058C, strain SHM2, active compounds read low 0.982 | S. cerevisiae deletion strains, locus YLR102C, strain apc9, active compounds read low 0.986 | S. cerevisiae deletion strains, locus YLR113W, strain HOG1, active compounds read low 0.97 | S. cerevisiae deletion strains, locus YLR221C, strain rsa3, active compounds read low 1.02 | S. cerevisiae deletion strains, locus YLR258W, strain gsy2, active compounds read low 0.994 | S. cerevisiae deletion strains, locus YLR262C, strain YPT6 (second series), active compounds read low 1.05 | S. cerevisiae deletion strains, locus YLR262C, strain YPT6, active compounds read low 1.04 | S. cerevisiae deletion strains, locus YLR268W, strain sec22, active compounds read low 0.992 | S. cerevisiae deletion strains, locus YLR320W, strain mms22, active compounds read low 0.976 | S. cerevisiae deletion strains, locus YLR330W, strain CHS5, active compounds read low 0.987 | S. cerevisiae deletion strains, locus YLR342W, strain FKS1 (second series), active compounds read low 1.01 | S. cerevisiae deletion strains, locus YLR342W, strain FKS1, active compounds read low 1.02 | S. cerevisiae deletion strains, locus YLR357W, strain rsc2, active compounds read low 1.02 | S. cerevisiae deletion strains, locus YLR370C, strain arc18, active compounds read low 1.01 | S. cerevisiae deletion strains, locus YLR371W, strain rom2, active compounds read low 0.974 | S. cerevisiae deletion strains, locus YLR384C, strain iki3, active compounds read low 1.02 | S. cerevisiae deletion strains, locus YLR418C, strain cdc73, active compounds read low 0.994 | S. cerevisiae deletion strains, locus YML016C, strain PPZ1, active compounds read low 0.987 | S. cerevisiae deletion strains, locus YML032C, strain rad52, active compounds read low 0.995 | S. cerevisiae deletion strains, locus YML120C, strain ndi1, active compounds read low 1.04 | S. cerevisiae deletion strains, locus YML124C, strain tub3, active compounds read low 0.995 | S. cerevisiae deletion strains, locus YMR058W, strain fet3, active compounds read low 1.02 | S. cerevisiae deletion strains, locus YMR078C, strain ctf18, active compounds read low 0.983 | S. cerevisiae deletion strains, locus YMR125W, strain sto1, active compounds read low 1.01 | S. cerevisiae deletion strains, locus YMR129W, active compounds read low 1.03 | S. cerevisiae deletion strains, locus YMR205C, strain PFK2, active compounds read low 1.02 | S. cerevisiae deletion strains, locus YMR223W, strain ubp8, active compounds read low 0.985 | S. cerevisiae deletion strains, locus YMR231W, strain pep5, active compounds read low 1.01 | S. cerevisiae deletion strains, locus YMR263W, strain SAP30, active compounds read low 0.977 | S. cerevisiae deletion strains, locus YMR307W, strain GAS1, active compounds read low 0.971 | S. cerevisiae deletion strains, locus YNL067W, strain RPL9B, active compounds read low 0.959 | S. cerevisiae deletion strains, locus YNL071W, strain lat1, active compounds read low 0.978 | S. cerevisiae deletion strains, locus YNL153C, strain GIM3, active compounds read low 0.966 | S. cerevisiae deletion strains, locus YNL183C, strain NPR1, active compounds read low 0.909 | S. cerevisiae deletion strains, locus YNL209W, strain ssb2, active compounds read low 1 | S. cerevisiae deletion strains, locus YNL233W, strain BNI4, active compounds read low 0.958 | S. cerevisiae deletion strains, locus YNL248C, strain rpa49, active compounds read low 1 | S. cerevisiae deletion strains, locus YNL250W, strain rad50, active compounds read low 0.978 | S. cerevisiae deletion strains, locus YNL271C, strain bni1, active compounds read low 0.998 | S. cerevisiae deletion strains, locus YNL298W, strain CLA4, active compounds read low 0.982 | S. cerevisiae deletion strains, locus YNL307C, strain MCK1, active compounds read low 0.983 | S. cerevisiae deletion strains, locus YNL322C, strain KRE1 (second series), active compounds read low 1.02 | S. cerevisiae deletion strains, locus YNL322C, strain KRE1, active compounds read low 0.994 | S. cerevisiae deletion strains, locus YNR049C, strain mso1, active compounds read low 1.02 | S. cerevisiae deletion strains, locus YNR052C, strain pop2, active compounds read low 0.981 | S. cerevisiae deletion strains, locus YOL012C, strain htz1 0.861 | S. cerevisiae deletion strains, locus YOL147C, strain pex11, active compounds read low 0.985 | S. cerevisiae deletion strains, locus YOR001W, strain rrp6, active compounds read low 1.04 | S. cerevisiae deletion strains, locus YOR061W, strain CKA2, active compounds read low 1 | S. cerevisiae deletion strains, locus YOR069W, strain VPS5, active compounds read low 0.987 | S. cerevisiae deletion strains, locus YOR070C, strain gyp1, active compounds read low 1 | S. cerevisiae deletion strains, locus YOR080W, strain dia2, active compounds read low 1.03 | S. cerevisiae deletion strains, locus YOR083W, strain WHI5, active compounds read low 1.05 | S. cerevisiae deletion strains, locus YOR106W, strain vam3, active compounds read low 1.03 | S. cerevisiae deletion strains, locus YOR136W, strain idh2, active compounds read low 0.979 | S. cerevisiae deletion strains, locus YOR144C, strain elg1, active compounds read low 0.987 | S. cerevisiae deletion strains, locus YOR184W, strain ser1, active compounds read low 0.985 | S. cerevisiae deletion strains, locus YOR231W, strain MKK1, active compounds read low 0.959 | S. cerevisiae deletion strains, locus YOR265W, strain rbl2, active compounds read low 1.01 | S. cerevisiae deletion strains, locus YOR270C, strain vph1, active compounds read low 1.05 | S. cerevisiae deletion strains, locus YOR290C, strain snf2, active compounds read low 1.01 | S. cerevisiae deletion strains, locus YOR316C, strain cot1, active compounds read low 0.973 | S. cerevisiae deletion strains, locus YPL051W, strain arl3, active compounds read low 1.02 | S. cerevisiae deletion strains, locus YPL078C, strain atp4, active compounds read low 1.06 | S. cerevisiae deletion strains, locus YPL106C, strain sse1, active compounds read low 0.973 | S. cerevisiae deletion strains, locus YPL240C, strain hsp82, active compounds read low 1.01 | S. cerevisiae deletion strains, locus YPL256C, strain CLN2, active compounds read low 0.935 | S. cerevisiae deletion strains, locus YPR119W, strain clb2, active compounds read low 0.98 | S. cerevisiae deletion strains, locus YPR141C, strain kar3, active compounds read low 0.973 | S. cerevisiae deletion strains, locus YPR163C, strain tif3, active compounds read low 0.982 | S. cerevisiae deletion strains, locus YPR167C, strain met16, active compounds read low 0.989 | S. cerevisiae deletion strains, strain wtn01, active compounds read low 0.967 | S. cerevisiae strains, strain wild type, active compounds read low 0.992
